The source of these data is PubChem BioAssay (NCI).

Several values for one entry are separate records, joined by “and”; a condition that tells them apart may be missing. Identical values can stand only once. About 83,000 compounds went through this panel and 20% of them were active in at least one assay; those are over-represented in the sample as a whole.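 Percent growth is the endpoint: 0 to 100 indicates growth inhibition (40 means 60% inhibition), 0 means no net growth, and negative values indicate cell death.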 A number with no mark means an inactive call. Activity calls are given as the source filed them. The calls were made as follows: active = growth percent below 10; inactive = the rest.

This experiment relates to MDA-MB-468 breast. The experiment is described as follows: NCI-60 one-dose screen, 48 h (100 = growth as untreated, 0 = no growth, -100 = all killed). Particulars: 10 µM unless noted.
As for `Cc1sc2c(c1C)c(=O)nc1c(-c3nc(-c4ccccc4)cs3)n[nH]n12`, the growth is 116%.
Consider `C/C(=N\Nc1nc(C)cs1)c1cc2ccccc2o1`, for which the growth was 82.6%.
The figure for `CN(CCOc1ccc(CC2SC(=O)NC2=O)cc1)c1ccccn1` (stereo unspecified) is 100%; for `Nc1ccc(Sc2ccc3c4c2cccc4c(=O)n2c4ccccc4nc32)cc1` it is 43.5%.
Consider `CN(C)c1ccc(C(Cc2ccc3ccccc3n2)Cc2ccc3ccccc3n2)cc1`, for which the growth was 32.6% and 77%.
The figure for `O=C(Nc1cccc(Br)c1)Oc1ccc(Cl)c2cccnc12` is -9.1% [100 µM] (active); for `COc1ccc(-c2nc(/C=C3\C(=O)N(C)c4ccccc43)c3ccccn23)cc1` it is 98.5%; for `N/C(=N\C(N)=N\c1nc2ccccc2s1)c1cccc(Cl)c1` it is 110%.
For `Nc1c(C(=O)Nc2cccc(C(F)(F)F)c2)sc2nc3c(cc12)C(O)CCC3` (stereo unspecified), the growth was 22.4%.
The figure for `Nc1nnc(-c2ccc3ccccc3c2O)o1` is 96.5%; for `COc1ccc(C2=NN(C=O)C(c3ccc(OS(=O)(=O)c4ccc(C)cc4)c(OC)c3)C2)cc1` (stereo unspecified) it is 18.1%.
The figure for `CCOC(=O)C(CCN(C)C)c1ccccc1` (stereo unspecified) is 101%; for `CC1(C)C(=O)/C(=C\c2ccco2)C[C@]2(C)[C@H]3CC=C4[C@@H]5C[C@](C)(C(=O)O)CC[C@]5(C)CC[C@@]4(C)[C@]3(C)CC[C@@H]12` it is -47.2% [100 µM] (active).
In the case of `O=[N+]([O-])c1ccc(N/N=C\c2cc(Cl)ccc2O)nc1`, the growth was -2.47% (active).
The figure for `CC1CCN(CCCCCOc2ccc3oc4ccccc4c(=O)c3c2)CC1` is 41.6%; for `Clc1ccc(-c2nc(-c3cccs3)no2)c(Cl)c1` it is 8.37% (active); for `CCOC(=O)c1cc(C)n(-c2ccc(C(=O)O)cc2)c1C` it is 65.5%.
The figure for `Oc1ccc(/C=N/Nc2nnc(N/N=C/c3ccc(O)cc3O)c3ccccc23)c(O)c1` is -47.3% (active); for `O=[N+]([O-])c1ccccc1N=Nc1ccc(O)cc1O` it is 118%.
The figure for `Cc1ccc(S(=O)(=O)NNC(=O)/C(=C\c2ccc(Cl)cc2)c2nc3ccccc3s2)cc1` is 111%; for `COc1ccc(/C=C2\N=C(c3ccccc3)N(C(=O)c3ccccc3O)NC2=O)cc1` it is 106%; for `O=C(CN1N=C(c2ccc(F)cc2)CCC1=O)Nc1nccs1` it is 94.6%.
Take `CC1(C)N=C(N)N=C(N)N1c1cccc(/C=C/C=C/c2cccc([N+](=O)[O-])c2)c1`: the growth was 16.2%.
Turning to `Cc1cc(C)nc(NC(N)=NCCc2ccccc2)n1`, the growth was -3.56% (active).
The figure for `Cc1ccc(NC(=O)/C=N/O)cc1C` is 62.4%; for `Clc1ccc2[nH]c3c(NCCCN4CCOCC4)ncnc3c2c1` it is 33.7%.
